{"source": "the antibiotic and cytotoxicity screens of Wong et al. (2023)", "note": "The campaign covered roughly 39,000 compounds. About 3,300 (8.5%) were called active. The entries come from a sample that favours actives as a whole.", "data": [{"tested_on": "HepG2", "experiment": "cytotoxicity call (relative viability < 0.9)", "conditions": "10 µM", "values": [{"smiles": "O=C(O)CNS(=O)(=O)c1ccccc1F", "cytotoxicity call": "inactive"}, {"smiles": "C[C@@H](O)[C@@H](Nc1ncnc2ccccc12)C(=O)O", "cytotoxicity call": "inactive"}, {"smiles": "C[C@H]1CCCCO[C@@H](CN(C)S(=O)(=O)c2ccc(Cl)cc2)[C@@H](C)CN([C@@H](C)CO)C(=O)c2cc(NC(=O)CCC(F)(F)F)ccc2O1", "cytotoxicity call": "inactive"}, {"smiles": "O=C(C[C@H]1CC[C@@H]2[C@H](COC[C@@H](O)CN2S(=O)(=O)c2ccc(Cl)cc2)O1)NCCN1CCCC1", "cytotoxicity call": "inactive"}, {"smiles": "CC(CN1c2ccccc2Sc2ccccc21)N(C)C.Cl", "note": "(stereo not drawn)", "cytotoxicity call": "active"}, {"smiles": "O=C(C[C@@H]1C=C[C@@H](NC(=O)c2cccnc2)[C@@H](CO)O1)NCCN1CCCCC1", "cytotoxicity call": "inactive"}, {"smiles": "C[C@H](CO)N1C[C@H](C)[C@H](CN(C)S(=O)(=O)c2cccs2)Oc2ccc(NC(=O)Cn3cnnn3)cc2C1=O", "cytotoxicity call": "inactive"}, {"smiles": "Cc1[nH]c(=O)[nH]c(=O)c1/C=C/C(=O)O", "cytotoxicity call": "inactive"}, {"smiles": "Cc1noc(C)c1NC(=O)N(C)C[C@@H]1Oc2c(NC(=O)NC(C)C)cccc2C(=O)N([C@H](C)CO)C[C@@H]1C", "cytotoxicity call": "inactive"}, {"smiles": "C[C@@H]1CN([C@@H](C)CO)C(=O)c2cccc(NC(=O)c3ccncc3)c2O[C@H]1CN(C)S(=O)(=O)c1cn(C)cn1", "cytotoxicity call": "active"}, {"smiles": "CC(C)CC#Cc1ccc2c(c1)O[C@H](CN(C)C(=O)C1CCOCC1)[C@H](C)CN([C@H](C)CO)S2(=O)=O", "cytotoxicity call": "inactive"}, {"smiles": "C[C@@H]1CN([C@H](C)CO)C(=O)Cc2cc(NC(=O)CCN3CCOCC3)ccc2O[C@@H]1CN(C)S(=O)(=O)c1ccccc1", "cytotoxicity call": "inactive"}, {"smiles": "Cc1ccc(S(=O)(=O)Nc2ccc3c(c2)C(=O)N([C@@H](C)CO)C[C@H](C)[C@H](CN(C)C(=O)Cc2ccccc2)OCCCC[C@@H](C)O3)cc1", "cytotoxicity call": "inactive"}, {"smiles": "CCN(CC)Cc1ccc(Nc2ccnc3cc(Cl)ccc23)cc1O.Cl.Cl", "cytotoxicity call": "active"}, {"smiles": "CCCNC(=O)N1C[C@]2(CN(C2)S(=O)(=O)c2ccc(cc2)OC)c2c(n(c3cc(ccc23)OC)C)[C@@H]1CO", "cytotoxicity call": "inactive"}, {"smiles": "C[C@@H]1CN([C@H](C)CO)C(=O)c2cc(NC(=O)Cn3cnnn3)ccc2O[C@@H]1CN(C)S(=O)(=O)c1cn(C)cn1", "cytotoxicity call": "inactive"}, {"smiles": "NC(=NC(=O)N1CCOCC1)c1ccccc1", "cytotoxicity call": "inactive"}, {"smiles": "CO[C@H]1CN(C)C(=O)c2cc(NC(=O)NC3CCCCC3)ccc2OC[C@H](C)N(CCc2ccccc2)C[C@@H]1C", "cytotoxicity call": "inactive"}, {"smiles": "Nc1ncnc2c1ncn2[C@@H]1O[C@H](CSCC[C@H](N)C(=O)O)[C@@H](O)[C@H]1O", "cytotoxicity call": "inactive"}]}]}
